Measurements reported in PubChem BioAssay (Tox21).
Where “and” joins values, the source holds several entries; their conditions need not be identical. Equal entries are not always repeated. Results filed as inconclusive are left out. A call without a number means that no potency is given here. A structure can be active in one record and inactive in another. Calls of active or inactive are those of the source. Unless noted, calls come from the whole dose curve; as a rule, active = well fitted curve in the direction sought with a large enough effect in the repeat runs; inconclusive = weak or mixed curves; inactive = no such curve, though single readings can be large; an effect the other way counts as inactive or inconclusive.

How the values were obtained:
[1] = qHTS assay to identify small molecule agonists of the progesterone receptor (PR) signaling pathway - cell viability counter screen (AID 1346799; calls by dose curve; note: nearly all actives have a fitted effect of over 45% in size; note: potency is the fitted concentration of half-maximal effect)
Method in brief: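 Cytotoxicity measured by CellTiter-Glo luminescence (30 min, RT) in the same wells as the PR beta-lactamase agonist read. Those HEK293T cells had 16 h compound treatment at 37 C in 2% charcoal-stripped FBS medium.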

[2] = qHTS assay to identify small molecule antagonists of the TGF-beta/Smad signaling pathway - cell viability counter screen (AID 1346824); note: nearly all actives have a fitted effect of over 50% in size
Method in brief: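 Cytotoxicity counter-screen run in the same wells as the beta-lactamase Smad reporter read: CellTiter-Glo luminescence after 30 min at room temperature. HEK 293T SBE-bla cells had 5 hr compound exposure at 37 C with TGF-beta1 (0.25 ng/mL stock).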

[3] = qHTS assay to identify small molecule agonists of the TGF-beta/Smad signaling pathway - cell viability counter screen (AID 1346829); note: top concentration of the series differs between compounds; nearly all actives have a fitted effect of over 45% in size
Method in brief: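 Compound-treated SBE-bla HEK 293T cells (5 hr, 37 C) were assessed for viability with CellTiter-Glo in parallel with the reporter read.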

[4] = qHTS assay to identify small molecule agonists of the TGF-beta/Smad signaling pathway (AID 1346859; active = well fitted activation curve with a large enough effect in the signal ratio in the repeat runs, not every such curve was filed as active; the % refers to the signal ratio; note: series mostly up to about 77 µM)
Method in brief: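 Fluorescence (ex 405 nm; em 460 and 530 nm) was read 2 h after LiveBLAzer FRET substrate at RT. The preceding compound treatment of overnight-plated SBE-bla HEK293T cells lasted 5 h at 37 C.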

[5] = Caspase-3/7 induction in HepG2 cells by small molecules, qHTS assay (AID 1346978); note: nearly all actives have a fitted effect of over 15% in size
Method in brief: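 Caspase-3/7 induction was measured by Caspase-Glo 3/7 luminescence (30 min, room temperature) after a 17 hr compound exposure of wild-type HepG2 cells seeded at 2,000 per well and pre-incubated 5 hr.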

[6] = Caspase-3/7 induction in CHO-K1 cells by small molecules, qHTS cell viability counter screen (AID 1346979); note: nearly all actives have a fitted effect of over 35% in size; note: potency is the fitted concentration of half-maximal effect
Method in brief: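 Cytotoxicity counter screen: CellTiter-Fluor added to compound-treated wild-type CHO-K1 cells at 16 h (37C, 5% CO2), fluorescence measured 1 h later; same wells as caspase-3/7 measurement.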

[7] = Caspase-3/7 induction in CHO-K1 cells by small molecules, qHTS assay (AID 1346980); note: nearly all actives have a fitted effect of over 15% in size
Method in brief: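 Luminescent Caspase-Glo 3/7 read (30min, room temperature) quantified apoptosis induction. Cells were wild-type CHO-K1, treated with compound for 17hr at 37 C and 5% CO2.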

[8] = Caspase-3/7 induction in HepG2 cells by small molecules, qHTS cell viability counter screen (AID 1346981); note: series mostly up to about 92 µM; nearly all actives have a fitted effect of over 30% in size
Method in brief: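 HepG2, WT, 2,000 cells/well; 5 hr pre-incubation 37 C/5% CO2; compound pin-transferred from DMSO; 16 hr exposure; CellTiter-Fluor, 1 hr; fluorescence read.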

[9] = biological target: Nuclear receptor subfamily 1 group I member 2 (Homo sapiens) (UniProt O75469); test: Human pregnane X receptor (PXR) small molecule agonists, qHTS assay (AID 1346982); note: nearly all actives have a fitted effect of over 35% in size; note: potency is the fitted concentration of half-maximal effect
Sequence of Nuclear receptor subfamily 1 group I member 2 (Homo sapiens) (O75469 whole entry, looked up): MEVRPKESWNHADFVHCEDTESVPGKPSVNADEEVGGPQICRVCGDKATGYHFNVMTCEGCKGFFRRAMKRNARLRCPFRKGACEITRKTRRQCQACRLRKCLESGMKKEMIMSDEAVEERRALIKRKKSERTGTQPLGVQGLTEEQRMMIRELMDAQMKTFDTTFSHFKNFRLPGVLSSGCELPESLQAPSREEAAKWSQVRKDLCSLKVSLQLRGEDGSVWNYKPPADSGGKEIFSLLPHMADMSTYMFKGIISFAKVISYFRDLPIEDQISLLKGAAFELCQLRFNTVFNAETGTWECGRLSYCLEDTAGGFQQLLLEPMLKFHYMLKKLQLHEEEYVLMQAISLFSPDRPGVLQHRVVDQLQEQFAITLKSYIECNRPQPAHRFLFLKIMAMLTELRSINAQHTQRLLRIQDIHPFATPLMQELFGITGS
Method in brief: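 Luciferase signal from ONE-Glo (30 min, room temperature) measured activation of hPXR-driven CYP3A4 reporter expression in PXR-Luc HepG2 cells treated with compounds for 24 hr at 37 C.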

[10] = biological target: Acetylcholinesterase (Homo sapiens) (UniProt P22303); test: Acetylcholinesterase (AChE) small molecule antagonists: colormetric cell-based qHTS assay (AID 1347395; calls by dose curve; note: nearly all actives have a fitted effect of over 30% in size)
Sequence of Acetylcholinesterase (Homo sapiens) (P22303 whole entry, looked up): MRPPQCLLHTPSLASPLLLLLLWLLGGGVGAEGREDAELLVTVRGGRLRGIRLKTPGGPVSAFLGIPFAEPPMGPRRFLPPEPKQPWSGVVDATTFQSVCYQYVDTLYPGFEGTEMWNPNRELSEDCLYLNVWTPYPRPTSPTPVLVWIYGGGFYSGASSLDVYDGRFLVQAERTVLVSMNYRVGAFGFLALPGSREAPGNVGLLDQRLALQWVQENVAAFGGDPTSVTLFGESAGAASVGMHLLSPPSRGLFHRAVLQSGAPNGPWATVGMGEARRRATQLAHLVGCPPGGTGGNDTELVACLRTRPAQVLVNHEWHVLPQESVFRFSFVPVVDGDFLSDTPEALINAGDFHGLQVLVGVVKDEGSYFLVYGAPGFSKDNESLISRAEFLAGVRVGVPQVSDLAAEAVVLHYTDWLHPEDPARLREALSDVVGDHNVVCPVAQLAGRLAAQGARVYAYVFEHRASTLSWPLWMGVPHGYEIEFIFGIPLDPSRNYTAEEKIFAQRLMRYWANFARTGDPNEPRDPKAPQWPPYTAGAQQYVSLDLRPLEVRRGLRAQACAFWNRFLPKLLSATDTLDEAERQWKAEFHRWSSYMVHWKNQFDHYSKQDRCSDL
Method in brief: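 Colorimetric readout: DTNB quantifies thiocholine from acetylthiocholine hydrolysed by endogenous AChE of SH-SY5Y cells (2,000/well, plated overnight). Compound pretreatment 30 min, substrate incubation 90 min, both 37 C.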

[11] = biological target: Acetylcholinesterase (Homo sapiens) (UniProt P22303); test: Acetylcholinesterase (AChE) small molecule antagonists: enzyme-based qHTS assay (AID 1347397; calls by dose curve; note: nearly all actives have a fitted effect of over 55% in size); conditions: Potency: AChE enzyme activity inhibition
Method in brief: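 rhAChE 50 mU/mL (dispensed) + cpd or DMSO, 30 min RT; add DTNB/acetylthiocholine cocktail, 10 min RT; colorimetric thiocholine readout. qHTS, 1536-well format.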

[12] = biological target: Acetylcholinesterase (Homo sapiens) (UniProt P22303); test: Acetylcholinesterase (AChE) small molecule antagonists: fluorescence cell-based qHTS assay (AID 1347398; calls by dose curve; note: nearly all actives have a fitted effect of over 50% in size); conditions: Potency: AChE activity
Method in brief: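 Read-out is Thiolite Green fluorescence at Ex/Em = 490/520 nm, formed by reaction with thiocholine released when cellular AChE in SH-SY5Y cells hydrolyzes acetylthiocholine. Compounds were preincubated 30 min at 37 C before substrate.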

[13] = biological target: Acetylcholinesterase (Homo sapiens) (UniProt P22303); test: Acetylcholinesterase (AChE) small molecule antagonists: enzyme-based qHTS assay with human liver microsomes (AID 1347399; calls by dose curve; note: nearly all actives have a fitted effect of over 60% in size); conditions: Potency: qHTS inhibition
Method in brief: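 Recombinant human AChE (50 mU/mL in the enzyme mix) and human liver microsomes (0.25 mg/mL final) were preincubated with compound and NADPH (0.25 mg/mL final) for 30 min at 37 C. Acetylthiocholine/DTNB was then added; thiocholine was read colorimetrically after 10 min at room temperature.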

[14] = biological target: Thyrotropin-releasing hormone receptor (Homo sapiens) (UniProt P34981); test: qHTS assay to identify small molecule antagonists of the thyrotropin-releasing hormone receptor (TRHR) signaling pathway (AID 1346877; active = well fitted inhibition curve with a large enough effect in the repeat runs, not every such curve was filed as active; note: series mostly up to about 51 µM)
Sequence of Thyrotropin-releasing hormone receptor (Homo sapiens) (P34981 whole entry, looked up): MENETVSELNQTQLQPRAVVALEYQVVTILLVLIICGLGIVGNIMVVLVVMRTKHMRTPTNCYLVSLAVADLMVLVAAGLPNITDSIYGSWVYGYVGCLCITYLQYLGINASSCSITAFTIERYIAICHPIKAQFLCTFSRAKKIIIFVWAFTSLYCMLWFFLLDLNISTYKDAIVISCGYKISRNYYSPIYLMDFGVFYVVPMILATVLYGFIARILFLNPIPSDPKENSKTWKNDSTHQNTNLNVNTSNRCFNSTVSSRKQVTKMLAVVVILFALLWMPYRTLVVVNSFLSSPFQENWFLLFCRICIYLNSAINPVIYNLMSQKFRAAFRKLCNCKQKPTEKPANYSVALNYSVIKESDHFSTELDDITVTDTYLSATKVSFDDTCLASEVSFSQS
Method in brief: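 Intracellular calcium fluorescence, read kinetically every second over 3 min, reports TRH-evoked signalling in HEK293 cells carrying TRHR. Test compounds were added 5 min ahead of a 1 nM TRH challenge.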

[15] = biological target: Thyrotropin-releasing hormone receptor (Homo sapiens) (UniProt P34981); test: qHTS assay to identify small molecule agonists of the thyrotropin-releasing hormone receptor (TRHR) signaling pathway (AID 1346891; calls by dose curve; note: series mostly up to about 58 µM)
Method in brief: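 Agonist-mode intracellular calcium readout: kinetic fluorescence over 3 min at 1 s intervals after compound addition to TRHR-HEK293 cells (18 h seeded, 2 h dye-loaded at 37 C). Fifteen concentrations, triplicates.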

[16] = Human pregnane X receptor (PXR) small molecule agonists, qHTS cell viability counter screen (AID 1346977); note: nearly all actives have a fitted effect of over 50% in size
Method in brief: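 Same-well viability read: CellTiter-Fluor added after 23 hr compound exposure, fluorescence measured 1 hr later. Cells were PXR-Luc HepG2 seeded at 2,000/well in 5% charcoal-stripped FBS medium, rested 5 hr before dosing at 37 C.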

[17] = biological target: Cytochrome P450 2D6 (Homo sapiens) (UniProt P10635); test: Cytochrome P450 Family 2 Subfamily D Member 6 (CYP2D6) small molecule antagonists: luciferase reporter qHTS assay (AID 1671196); note: nearly all actives have a fitted effect of over 50% in size; note: potency is the fitted concentration of half-maximal effect
Sequence of Cytochrome P450 2D6 (Homo sapiens) (P10635 whole entry, looked up): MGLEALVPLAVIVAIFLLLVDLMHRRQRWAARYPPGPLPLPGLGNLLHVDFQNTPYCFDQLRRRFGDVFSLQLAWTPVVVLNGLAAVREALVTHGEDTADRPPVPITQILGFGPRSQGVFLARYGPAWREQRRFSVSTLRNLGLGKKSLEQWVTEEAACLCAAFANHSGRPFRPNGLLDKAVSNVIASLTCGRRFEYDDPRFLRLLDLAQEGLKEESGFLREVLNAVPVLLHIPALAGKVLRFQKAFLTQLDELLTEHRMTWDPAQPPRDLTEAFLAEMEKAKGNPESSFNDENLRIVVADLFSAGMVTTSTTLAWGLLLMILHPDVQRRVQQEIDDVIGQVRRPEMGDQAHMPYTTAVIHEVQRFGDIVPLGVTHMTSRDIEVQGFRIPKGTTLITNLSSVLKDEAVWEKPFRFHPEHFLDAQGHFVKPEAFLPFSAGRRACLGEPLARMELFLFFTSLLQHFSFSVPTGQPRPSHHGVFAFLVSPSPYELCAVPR
Method in brief: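 Read-out is luminescence from luciferin formed by CYP2D6 turnover of a proluciferin substrate, recorded as relative luminescence units. Reactions ran 1 h at room temperature after NADPH regeneration solution was added.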

[18] = biological target: Nuclear receptor subfamily 1 group I member 2 (Rattus norvegicus) (UniProt Q9R1A7); test: Rat pregnane X receptor (rPXR) activation by small molecules, qHTS assay (AID 1346983); conditions: rPXR luciferase reporter cells, One-Glo luminescence, 24 h; stronger effect = higher value; note: nearly all actives have a fitted effect of over 20% in size
Sequence of Nuclear receptor subfamily 1 group I member 2 (Rattus norvegicus) (Q9R1A7 whole entry, looked up): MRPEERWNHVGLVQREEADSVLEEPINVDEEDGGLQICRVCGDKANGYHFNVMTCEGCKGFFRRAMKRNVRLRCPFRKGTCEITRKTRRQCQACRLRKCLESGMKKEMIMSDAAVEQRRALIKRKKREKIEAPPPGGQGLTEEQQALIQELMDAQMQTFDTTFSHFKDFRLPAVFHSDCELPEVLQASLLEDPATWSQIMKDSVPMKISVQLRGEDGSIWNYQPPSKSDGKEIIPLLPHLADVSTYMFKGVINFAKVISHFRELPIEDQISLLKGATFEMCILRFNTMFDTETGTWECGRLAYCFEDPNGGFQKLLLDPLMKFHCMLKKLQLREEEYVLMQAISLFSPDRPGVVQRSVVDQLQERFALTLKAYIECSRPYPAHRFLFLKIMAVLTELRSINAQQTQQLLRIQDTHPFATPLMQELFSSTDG
Method in brief: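 Luminescent readout (One-Glo luciferase, 30 min room temperature) followed 24 hr compound treatment at 37 C of rPXR cells plated 2,000 per well and preincubated 5hr; qHTS format with compounds delivered in DMSO.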

Row | SMILES | Potency [1] | Potency [2] | outcome [3] | Potency [4] | outcome [5] | Potency [6] | outcome [7] | Potency [8] | Potency [9] | Potency [10] | Potency [11] | Potency [12] | Potency [13] | outcome [14] | Potency [15] | Potency [16] | Potency [17] | max activation [18]
1 | CCCCOC(=O)c1ccccc1C(=O)OCCCC | inactive | inactive | inactive | inactive | inactive | inactive | inactive | inactive | inactive | inactive | inactive | inactive | inactive |  |  |  |  | 
2 | CN1C(=O)CN=C(c2ccccc2)c2cc(Cl)ccc21 | 27.7 µM (active) and inactive | inactive | inactive | inactive |  | inactive | inactive | inactive |  |  |  |  |  | inactive | inactive |  |  | 
3 | CCCCCCCCCCCC#N | inactive | inactive | inactive | inactive | inactive | inactive | inactive | inactive | inactive | inactive |  | inactive | inactive |  |  | inactive | inactive | 
4 | CC(C)(Cl)Cl | inactive | inactive | inactive | inactive | inactive | inactive | inactive | inactive | inactive | inactive | inactive | inactive | inactive | inactive | inactive |  | inactive | 
5 | O=c1[nH]c(=O)[nH]c(=O)[nH]1 | inactive |  | inactive | inactive | inactive | inactive | inactive | inactive | inactive | inactive |  | inactive | inactive | inactive | inactive | inactive | 63.2 µM (active) and inactive | 
6 | CC(NC(C)(C)C)C(=O)c1cccc(Cl)c1 (stereo not drawn) | inactive |  | inactive | inactive | inactive | inactive | inactive | inactive |  |  |  |  |  | inactive | inactive |  |  | -1.59% (inactive)
7 | O=S(=O)(c1ccc(Cl)cc1)c1cc(Cl)c(Cl)cc1Cl |  | inactive | inactive | inactive | inactive | 54.4 µM (active) and 68.6 µM (active) | inactive | inactive | 30.6 µM (active) |  | inactive | inactive | inactive | inactive | inactive | inactive | inactive | 
8 | C1CC2OC2CC1C1CO1 (stereo not drawn) | inactive |  | inactive | inactive | inactive | inactive | inactive | inactive | inactive | inactive | inactive | inactive | inactive |  |  |  | inactive | 
9 | COC(=O)c1ccccc1N | inactive |  | inactive | inactive | inactive | inactive | inactive | inactive | inactive |  |  | inactive | inactive | inactive | inactive |  | inactive | 
10 | [N-]=[N+]=[N-] | inactive |  | inactive | inactive | inactive | inactive | inactive | inactive | inactive | inactive | inactive | inactive | inactive | inactive | inactive |  | 38.6 µM (active) and inactive | 
